Source: PubChem BioAssay AID1159580 (chemical genetic matrix, 2015)
Several values for one entry are separate records, joined by “and”; a condition that tells them apart may be missing. Equal values may be shown once. Screen size: about 5,500 compounds; about 2,000 (36%) were called active. Inconclusive results (about 18%) are left out. No stated cut-off is given here; in the data, active means normalized growth mostly below about 0.91 (no sharp cut-off); inconclusive means no clear call, values can overlap the other calls; inactive means mostly above about 0.92. This is one part of the list.

Experiment: chemical genetic growth profiling, strain panel (AID 1159580);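 further: tested at 20 µM; growth read once vehicle control cultures reached saturation at 30 °C; 1 = growth at the plate median or of vehicle wells; lower values mean less growth of the strain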
Settings: growth OD

Measured: normalized growth

N[C@@H](Cc1cc(I)c(Oc2ccc(O)c(I)c2)c(I)c1)C(=O)O
inactive: S. cerevisiae deletion strains, locus YAL013W, strain DEP1, active compounds read low 1.02 | S. cerevisiae deletion strains, locus YBR021W, strain FUR4, active compounds read low 1.01 | S. cerevisiae deletion strains, locus YBR229C, strain ROT2, active compounds read low 0.998 | S. cerevisiae deletion strains, locus YCL029C, strain bik1, active compounds read low 1 | S. cerevisiae deletion strains, locus YDL035C, strain GPR1, active compounds read low 1.01 | S. cerevisiae deletion strains, locus YDL074C, strain BRE1, active compounds read low 1.03 | S. cerevisiae deletion strains, locus YDL101C, strain DUN1, active compounds read low 1.02 | S. cerevisiae deletion strains, locus YDL134C, strain PPH21, active compounds read low 1.01 | S. cerevisiae deletion strains, locus YDL185W, strain tfp1, active compounds read low 1 | S. cerevisiae deletion strains, locus YDL192W, strain arf1, active compounds read low 1 | S. cerevisiae deletion strains, locus YDR101C, strain arx1, active compounds read low 0.986 | S. cerevisiae deletion strains, locus YDR150W, strain NUM1, active compounds read low 1.01 | S. cerevisiae deletion strains, locus YDR162C, strain NBP2, active compounds read low 1.02 | S. cerevisiae deletion strains, locus YDR318W, strain mcm21, active compounds read low 0.982 | S. cerevisiae deletion strains, locus YDR388W, active compounds read low 1 | S. cerevisiae deletion strains, locus YDR502C, strain sam2, active compounds read low 0.987 | S. cerevisiae deletion strains, locus YEL061C, strain CIN8, active compounds read low 1 | S. cerevisiae deletion strains, locus YER110C, active compounds read low 1 | S. cerevisiae deletion strains, locus YER155C, strain BEM2, active compounds read low 1.01 | S. cerevisiae deletion strains, locus YER167W, strain BCK2, active compounds read low 1 | S. cerevisiae deletion strains, locus YGL078C, strain dbp3, active compounds read low 1 | S. cerevisiae deletion strains, locus YGL086W, strain mad1, active compounds read low 0.99 | S. cerevisiae deletion strains, locus YGL248W, strain PDE1, active compounds read low 1.01 | S. cerevisiae deletion strains, locus YGR078C, strain PAC10, active compounds read low 1.01 | S. cerevisiae deletion strains, locus YGR135W, strain pre9, active compounds read low 0.991 | S. cerevisiae deletion strains, locus YGR229C, strain SMI1, active compounds read low 1.02 | S. cerevisiae deletion strains, locus YGR252W, strain gcn5, active compounds read low 0.929 | S. cerevisiae deletion strains, locus YHR030C, strain SLT2, active compounds read low 1 and 0.914 | S. cerevisiae deletion strains, locus YHR079C, strain IRE1 (second series), active compounds read low 0.99 | S. cerevisiae deletion strains, locus YHR094C, strain hxt1, active compounds read low 1.01 | S. cerevisiae deletion strains, locus YHR129C, strain ARP1, active compounds read low 0.999 | S. cerevisiae deletion strains, locus YHR200W, strain rpn10, active compounds read low 0.994 | S. cerevisiae deletion strains, locus YIL066C, strain RNR3, active compounds read low 1.01 | S. cerevisiae deletion strains, locus YIL073C, strain SPO22, active compounds read low 1.02 | S. cerevisiae deletion strains, locus YIL125W, strain kgd1, active compounds read low 1 | S. cerevisiae deletion strains, locus YIR030C, strain dcg1, active compounds read low 1 | S. cerevisiae deletion strains, locus YJL095W, strain BCK1, active compounds read low 0.971 and 0.977 | S. cerevisiae deletion strains, locus YJL134W, strain LCB3, active compounds read low 1.01 | S. cerevisiae deletion strains, locus YJL168C, strain set2, active compounds read low 1 | S. cerevisiae deletion strains, locus YJL187C, strain SWE1 (second series), active compounds read low 1 | S. cerevisiae deletion strains, locus YJR043C, strain POL32, active compounds read low 1.01 | S. cerevisiae deletion strains, locus YJR066W, strain TOR1, active compounds read low 0.864 | S. cerevisiae deletion strains, locus YJR075W, strain HOC1, active compounds read low 0.996 | S. cerevisiae deletion strains, locus YKL009W, strain mrt4, active compounds read low 0.979 | S. cerevisiae deletion strains, locus YKL068W, active compounds read low 1.01 | S. cerevisiae deletion strains, locus YKL085W, strain MDH1 (second series), active compounds read low 1.03 | S. cerevisiae deletion strains, locus YKL085W, strain MDH1, active compounds read low 1.03 | S. cerevisiae deletion strains, locus YKL190W, strain CNB1, active compounds read low 1.01 | S. cerevisiae deletion strains, locus YKR001C, strain vps1, active compounds read low 0.967 | S. cerevisiae deletion strains, locus YLR039C, strain RIC1, active compounds read low 0.978 | S. cerevisiae deletion strains, locus YLR058C, strain SHM2, active compounds read low 1.01 | S. cerevisiae deletion strains, locus YLR102C, strain apc9, active compounds read low 0.999 | S. cerevisiae deletion strains, locus YLR113W, strain HOG1, active compounds read low 1.03 | S. cerevisiae deletion strains, locus YLR262C, strain YPT6, active compounds read low 0.993 | S. cerevisiae deletion strains, locus YLR268W, strain sec22, active compounds read low 0.982 | S. cerevisiae deletion strains, locus YLR330W, strain CHS5, active compounds read low 1.01 | S. cerevisiae deletion strains, locus YLR342W, strain FKS1 (second series), active compounds read low 1.01 | S. cerevisiae deletion strains, locus YLR371W, strain rom2, active compounds read low 1 | S. cerevisiae deletion strains, locus YLR418C, strain cdc73, active compounds read low 0.951 | S. cerevisiae deletion strains, locus YML016C, strain PPZ1, active compounds read low 1.01 | S. cerevisiae deletion strains, locus YML032C, strain rad52, active compounds read low 0.981 | S. cerevisiae deletion strains, locus YML124C, strain tub3, active compounds read low 1.01 | S. cerevisiae deletion strains, locus YMR078C, strain ctf18, active compounds read low 1.01 | S. cerevisiae deletion strains, locus YMR223W, strain ubp8, active compounds read low 0.984 | S. cerevisiae deletion strains, locus YMR263W, strain SAP30, active compounds read low 1 | S. cerevisiae deletion strains, locus YMR307W, strain GAS1, active compounds read low 1.06 | S. cerevisiae deletion strains, locus YNL067W, strain RPL9B, active compounds read low 1.02 | S. cerevisiae deletion strains, locus YNL128W, strain TEP1, active compounds read low 1.02 | S. cerevisiae deletion strains, locus YNL153C, strain GIM3, active compounds read low 1.01 | S. cerevisiae deletion strains, locus YNL233W, strain BNI4, active compounds read low 1 | S. cerevisiae deletion strains, locus YNL250W, strain rad50, active compounds read low 1.01 | S. cerevisiae deletion strains, locus YNL271C, strain bni1, active compounds read low 0.995 | S. cerevisiae deletion strains, locus YNL298W, strain CLA4, active compounds read low 1 | S. cerevisiae deletion strains, locus YNL307C, strain MCK1, active compounds read low 0.939 | S. cerevisiae deletion strains, locus YNL322C, strain KRE1, active compounds read low 1.02 | S. cerevisiae deletion strains, locus YNR052C, strain pop2, active compounds read low 0.996 | S. cerevisiae deletion strains, locus YOL006C, strain TOP1, active compounds read low 0.992 | S. cerevisiae deletion strains, locus YOL012C, strain htz1 1.15 | S. cerevisiae deletion strains, locus YOL147C, strain pex11, active compounds read low 0.996 | S. cerevisiae deletion strains, locus YOR061W, strain CKA2, active compounds read low 1.01 | S. cerevisiae deletion strains, locus YOR069W, strain VPS5, active compounds read low 1 | S. cerevisiae deletion strains, locus YOR136W, strain idh2, active compounds read low 1 | S. cerevisiae deletion strains, locus YOR144C, strain elg1, active compounds read low 1 | S. cerevisiae deletion strains, locus YOR184W, strain ser1, active compounds read low 0.963 | S. cerevisiae deletion strains, locus YOR231W, strain MKK1, active compounds read low 1.01 | S. cerevisiae deletion strains, locus YOR316C, strain cot1, active compounds read low 0.998 | S. cerevisiae deletion strains, locus YPL055C, strain LGE1, active compounds read low 1.05 | S. cerevisiae deletion strains, locus YPL241C, strain CIN2, active compounds read low 1.01 | S. cerevisiae deletion strains, locus YPL256C, strain CLN2, active compounds read low 0.964 | S. cerevisiae deletion strains, locus YPR119W, strain clb2, active compounds read low 1.01 | S. cerevisiae deletion strains, locus YPR141C, strain kar3, active compounds read low 1.01 | S. cerevisiae deletion strains, locus YPR163C, strain tif3, active compounds read low 1.01 | S. cerevisiae deletion strains, locus YPR167C, strain met16, active compounds read low 1 | S. cerevisiae deletion strains, strain wtn01, active compounds read low 0.984 | S. cerevisiae strains, strain wild type, active compounds read low 1.01
active: S. cerevisiae deletion strains, locus YHR079C, strain IRE1, active compounds read low 0.846
